# The list is not random: actives were taken first. Their share in the collection is about 11%.
# HPGD inh: blocks human HPGD enzyme activity. P15428. purified HPGD, NADH fluorescence kinetic, PGE2 substrate. Potency, µM, inactives show at the top dose activity change, negative = inhibition, usual class: inhibitors. hit rate 4.3% among 150,000; also: potency is read from the fitted curve at half-maximal effect
# Target sequence (P15428 whole entry, looked up): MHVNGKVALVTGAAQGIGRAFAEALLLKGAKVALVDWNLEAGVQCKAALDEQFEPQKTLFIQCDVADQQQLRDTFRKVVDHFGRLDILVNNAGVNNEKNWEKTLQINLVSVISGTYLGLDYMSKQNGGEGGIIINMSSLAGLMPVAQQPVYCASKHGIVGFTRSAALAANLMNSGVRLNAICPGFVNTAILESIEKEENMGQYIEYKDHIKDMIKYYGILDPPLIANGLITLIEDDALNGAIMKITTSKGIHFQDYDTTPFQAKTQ
#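 20 nM HPGD preincubated 15 min at room temperature with compound in 50 mM Tris-HCl pH 8, 0.01% Tween 20. Started with 1 mM NAD+ and 30 uM prostaglandin E2; NADH fluorescence (360/450 nm) read 5 times over 30-s intervals, last minus first.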
# ALDH1A1 block: inhibitors of human aldehyde dehydrogenase 1A1; Potency, µM (titrated, usually from 75.3 µM), inactives show top-dose activity, negative = inhibition, usual class: inhibitors; hit rate 7.3% among 220,000; AID 1030; Purified ALDH1A1, NADH fluorescence, propionaldehyde substrate;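 also: potency is read from the fitted curve at half-maximal effect; plate controls were no enzyme wells and a reference inhibitor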
# PNC inhibitor: blocks assembly of the perinucleolar compartment | PC3M PTB-GFP, PNC prevalence imaging, 16 h; hits give low values | activity change (PNC), negative = inhibition, % at 10 µM | hit rate 3.1% among 140,000 | AID 2417;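 active = readout at or below -70, meaning at least 70% loss of cells showing the perinucleolar compartment, a nuclear body marking cancer cells; inconclusive = readout between -30 and a set limit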;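 also: plate controls were DMSO wells for no effect and camptothecin positive control wells for full effect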
#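 Compounds are pinned in duplicate onto adhered PC3M cells stably expressing GFP-tagged PTB and incubated 16 h at 37 C. Cells are then fixed, nuclei stained with Hoechst, and PNC-positive cells counted.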
# Starred values were filed as active, the others as inactive; u = inconclusive; x = no result shown; ! = repeats disagree; [ ] = another dose, or the depositor's remark. Unless noted, calls follow the shape of the dose curve; as a rule, active = well fitted inhibition curve with a large enough effect (not every such curve was filed as active); inconclusive = small, poorly fitted or top-dose-only effect, or another doubt; inactive = no such curve, though single readings can be large or run the other way. Unless noted, % is scaled to controls: 0 for no effect and ±100 for the full control effect.
SMILES,HPGD inh,ALDH1A1 block,PNC inhibitor
CC(C)(Oc1ccc(Cl)cc1)C(=O)NCc1ccc(S(N)(=O)=O)cc1,x,-3%,x
CC(=O)/C(=C\c1ccccc1)CC(=O)O,-9%,4%,x
Cc1cccc(OCC(=O)Nc2ccc(N3CCN(C(=O)c4ccccc4)CC3)cc2)c1,-13%,u,3
S=c1nc[nH]c2c1ncn2Cc1ccco1,-18%,-1%[13.5 µM],x
O=C(O)c1c(Cl)c(Cl)c(Cl)c(Cl)c1C(=O)N1CCCC1,-1%,4%,19
COc1ccc2ccccc2c1/C=N/NC(=S)NCCN1CCOCC1,x,1%,x
CCCCCCCC1=CC2=C(Cl)C(=O)C(C)(OC(C)=O)C(=O)C2=CN1C (stereo not drawn),-7%,-12%,x
CC(=O)Nc1ccc(NC(=O)Cn2cnc3c(nnn3Cc3ccc(F)cc3)c2=O)cc1,x,11µM*,x
C/C(Cn1nnc([N+](=O)[O-])n1)=N\NC(=O)c1ccc(Cl)c(Cl)c1,-8%,28µM*,15
CCCCCCCCCS(=O)(=O)N/N=C/c1cccc([N+](=O)[O-])c1,20µM*,0.32µM*,u
CN(Cc1cccnc1)C(=O)CC1C(=O)NCCN1Cc1ccc(-c2ccccc2)cc1 (stereo not drawn),x,16µM*,x
CC(C)NC(=O)c1cc(=O)n(C)c(=O)n1C,-13%,-33%,18
CC(=O)Nc1ccc2nc(SCC(=O)NCCOc3ccccc3)sc2c1,x,5%,x
O=c1nc2ccccc2c(NS(=O)(=O)c2ccccc2)n1-c1ccccc1,-21%,0.89µM*,9
CC(=O)c1sc(-c2ccccc2)cc1N,x,-8%,x
Cc1onc(-c2ccccc2)c1C(=O)NC(=S)Nc1sc2c(c1C#N)CCC(C)C2 (stereo not drawn),-29%,2.2µM*,-29
O=C(CCNC(=O)c1ccccc1Cl)Nc1nc(-c2ccc3ccccc3c2)cs1,u,u,31
Cc1nc(NC(C)c2ccccc2)c2oc3ccccc3c2n1 (stereo not drawn),-26%,-14%,-30
Brc1cc2c(cc1COc1ccc(-c3nn[nH]n3)cc1)OCO2,25µM*,u,43
O=C(Cc1c(Cl)cccc1Cl)OCC(=O)N1CCc2ccccc2C1,-15%,8%,-29
CCc1cccc(CC)c1NC(=O)COC(=O)c1cccc(S(=O)(=O)N2CCc3ccccc3C2)c1,-4%,-1%,-90*
CN(C)C(=O)c1nc2ccccc2s1,-14%,-2%,-20
COc1ccc(/C=N/c2oc(C)c(C)c2C#N)c(OC)c1,x,13µM*,x
CC(=O)NC1=NN(C(C)=O)C(c2sccc2C)S1 (stereo not drawn),-8%,u,6
CCNC(=S)NNC(=O)c1ccccc1OC(F)F,-9%,10%,34
SMILES,HPGD inh,ALDH1A1 block,PNC inhibitor
CN(c1ccc(O)cc1)c1nc(-c2cccs2)cs1,x,7%,x
COc1cccc(-c2nnc3sc(C4CCCCC4)nn23)c1,-28%,u,22
CCCN(CCC)C1CC(=O)N(Cc2ccccc2)C1=O (stereo not drawn),1%,11µM*,-3
COc1ccc(C2C(C(=O)N3CCN(c4ccccc4)CC3)c3ccccc3C(=O)N2C)cc1OC (stereo not drawn),-8%,u,35
CCOc1cc(NC(=S)Nc2cccc(C)c2)c(OCC)cc1NC(=O)CC(C)C,-1%,-16%,u
O=C1CCSc2ccc(Cl)cc2N1Cc1ccccc1,-4%,2%,0
C=CCn1c(SCC(=O)Nc2cc3oc4ccccc4c3cc2OC)nnc1-c1cnccn1,x,28µM*,u
COc1ccccc1N1CCN(C(=O)CN(c2cc(C)cc(C)c2)S(C)(=O)=O)CC1,x,-4%,24
CCN(c1ccccc1)S(=O)(=O)c1ccc(OC)c(OC)c1,-2%,-2%,23
Oc1ccc2ccccc2c1C=Nc1ccc(N2CCOCC2)cc1,20µM*,4.5µM*,-23
COC(=O)c1ccccc1NC(=S)NC(NC(=O)c1ccco1)C(Cl)(Cl)Cl (stereo not drawn),-12%,u,30
CCN1CCN(Cc2cc(=O)oc3cc(C)cc(C)c23)CC1,-8%,-3%,15
CCN1CCN(C(c2cccs2)C(C)NC(=O)c2ccccc2F)CC1 (stereo not drawn),3%,15%,31
COCCOC(=O)c1c(C)oc2ccc(OC(=O)c3cccs3)cc12,-13%,-8%,-139*
Oc1ccc(Nc2nc(N3CCCC3)c3ccccc3n2)cc1,-16%,-1%,u
O=C(COC(=O)c1ccc(Cl)s1)c1cc2ccccc2o1,35µM*,u,u
Cc1cccc2c1N(C)C(=O)C2=O,x,1.8µM*,x
c1csc(-c2cn3ccc4ccccc4c3n2)c1,x,5µM*,x
CC1(C)[C@@H]2CC[C@]1(C)[C@@H](OC(=O)/C=C\c1ccccc1)C2,-10%,-1%[13.5 µM],x
O=C(Nc1ccc(C(=O)N2CCOCC2)cc1)c1cccc([N+](=O)[O-])c1,x,5%,x
